Compound activity as filed in PubChem BioAssay.
B2AR arrestin = recruits beta-arrestin to the human beta2-adrenergic receptor | beta-arrestin recruitment to beta2AR, cell-based reporter | Potency, µM (doses to about 46.1 µM), most hits filed as activators | 330,000 compounds, 0.02% hits | AID 492947; further: nearly all actives have a fitted effect of over 65% in size
IDH1 R132H inh = blocks human mutant IDH1 R132H enzyme. O75874. 390,000 compounds, 0.093% hits. IDH1-R132H enzyme, NADPH consumption, diaphorase/resazurin fluorescence. AID 602179. Potency, µM (highest dose often 76.6 µM), usual class: inhibitors; further: nearly all actives have a fitted effect of over 65% in size
Target sequence (O75874 whole entry R132H, stated change not applied): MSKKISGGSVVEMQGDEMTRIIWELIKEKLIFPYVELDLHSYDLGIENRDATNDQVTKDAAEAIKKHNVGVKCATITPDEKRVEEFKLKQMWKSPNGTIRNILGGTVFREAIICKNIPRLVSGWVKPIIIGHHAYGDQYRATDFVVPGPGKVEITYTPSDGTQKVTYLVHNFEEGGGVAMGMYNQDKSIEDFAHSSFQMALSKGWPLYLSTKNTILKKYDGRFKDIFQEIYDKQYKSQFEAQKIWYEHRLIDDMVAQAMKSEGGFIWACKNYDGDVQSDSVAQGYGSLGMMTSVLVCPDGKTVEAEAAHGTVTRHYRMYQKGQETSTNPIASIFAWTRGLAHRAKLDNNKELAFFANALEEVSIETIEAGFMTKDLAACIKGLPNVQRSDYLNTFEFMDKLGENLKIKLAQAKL
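IDH1-R132H (0.5 ug/mL) preincubated 30 min with compound, then NADPH (0.016 mM) and alpha-KG (2 mM) added; 80 min at RT, pH 7.5. Remaining NADPH coupled via diaphorase/resazurin to fluorescence (540/590 nm); concentration-response curves normalized to no-enzyme control.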
DRD3 agonist = D3 dopamine receptor (human) agonism | AID 652048 | max activation, % | D3R DiscoveRx beta-arrestin cells, luminescence, 90 min | P35462 | 410,000 compounds, 0.58% hits; in the data active means max activation above about 30%
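Agonist-mode cell screen: cells plated at 1500/well and incubated overnight at 37 °C, then exposed to library compounds for 90 min at 37 °C. Detection reagent was added for 30–60 min at room temperature, and luminescence was read.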
Integrin act MD = integrin-mediated muscular dystrophy alleviation activation; alpha7betagal myoblasts, beta-gal FDG fluorescence, 48 h; Potency, µM (series often up to 38.3 µM), hits mostly activators; AID 624291; 350,000 compounds, 0.064% hits; further: nearly all actives have a fitted effect of over 60% in size
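Alpha7betagal+/- myoblasts (passage 13) were plated 16-24 hr, then exposed to compounds (1:260 dilution of DMSO stock) for 48 hours at 37C. After MPER lysis, β-galactosidase reporter activity was read as FDG fluorescence (ex 480/em 540) after 30 minutes.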
D3 antag = antagonists of human D3 dopamine receptor. D3R cells, DiscoveRx beta-arrestin luminescence, antagonist mode; hits give low values. 360,000 compounds, 2.5% hits. max response, negative = inhibition, %. P35462; in the data active means max response below about -50%; inconclusive means no clear call, values can overlap the other calls
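Cells expressing the human receptor were seeded at 1500 cells/well, incubated overnight at 37 degrees C in 5% CO2, then exposed to library compounds with dopamine controls for 90 minutes at 37 degrees C before luminescent detection.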
Each line names hits and unclear results; the compound was inactive in the other large screens. The list is not random: actives were taken first. Their share in the collection is about 2.9%. Unless noted, the call rests on the fitted dose curve; in most records, active means well fitted curve in the direction sought with a large enough effect; inconclusive means small, poorly fitted or top-dose-only effect, or another doubt; inactive means no such curve, though single readings can be large; an effect the other way counts as inactive or inconclusive.

Cc1ccc(NC2=C(C(=O)c3ccccc3)N(C)S(=O)(=O)c3ccccc32)cc1	D3 antag -60
CN=c1scc(C)n1/N=C/c1ccc(O)cc1	none
COc1cccc(C2C(C(=O)Nc3ccc(Cl)cc3)=C(C)Nc3c(C(=O)Nc4ccccc4)cnn32)c1OC (configuration not stated)	none (no result: B2AR arrestin, Integrin act MD, D3 antag)
O=C1OC(c2ccccc2)/C(=C(/O)c2ccc(Cl)cc2)C1=O (configuration not stated)	D3 antag -61.9
O=C(COc1ncnc2ccccc12)NCc1ccc2c(c1)OCO2	Integrin act MD inconclusive
Cc1ccc(NC(=O)CN2CCc3ccccc3C2)cc1S(=O)(=O)N(C)C	D3 antag inconclusive
O=[N+]([O-])c1ccccc1C=NN1CCCCCC1	none (no result: B2AR arrestin)
O=C(Nc1cc(Br)ccc1O)C1CC(c2ccccc2Cl)=NO1 (configuration not stated)	Integrin act MD 13µM
CC(=O)c1ccc(N2C(=O)N(Cc3ccc(F)cc3)c3ccccc3S2(=O)=O)cc1	DRD3 agonist 50 (no result: B2AR arrestin, Integrin act MD, D3 antag)
O=S(=O)(c1ccc(Cl)s1)N1CCN(C/C=C/c2ccccc2)CC1	D3 antag -82
Cc1ccccc1C(OCCN(C)C)c1ccccc1 (configuration not stated)	D3 antag -53.4 (no result: B2AR arrestin, DRD3 agonist, Integrin act MD)
CC1Sc2ccc(C(=O)NCc3cccc(C(F)(F)F)c3)cc2NC1=O (configuration not stated)	none
c1ccc2c(c1)ncc1cccn12	none
COCc1cc(C)nc(N2CCN(Cc3ccccc3)CC2)c1C#N	D3 antag -90
CNc1nc(-c2ccc(OC)cc2)c(-c2ccc(OC)cc2)s1	DRD3 agonist 49, Integrin act MD inconclusive
OCCC1CN(CCCc2ccccc2)CCN1Cc1ccc(F)cc1 (configuration not stated)	D3 antag -55.5
CCCN1C2CCCC1CC(NC(=O)c1ccc(OC)cc1)C2 (configuration not stated)	none
Cc1ccc(C(=O)C2CCN(CC(=O)Nc3ccc(N(C)C)cc3)CC2)cc1	D3 antag -82
O=C(O)CCn1c2c(c3ccccc31)C[C@H](NS(=O)(=O)c1ccc(F)cc1)CC2	none (no result: B2AR arrestin, IDH1 R132H inh, Integrin act MD, D3 antag)
O=S(=O)(c1ccc2c(c1)OCCO2)N1CCN(Cc2ccc3c(c2)OCO3)CC1	D3 antag -50.4
Nc1c(C(=O)NCc2ccco2)c2nc3ccccc3nc2n1CCc1ccccc1	none
O=C(Nc1nc(-c2ccccc2)cs1)c1cccc([N+](=O)[O-])c1	D3 antag -69
CCc1nnc(NC(=O)c2ccc(S(=O)(=O)N(CCOC)CCOC)cc2)o1	D3 antag inconclusive
COc1ccc(C(=O)C2CCN(CC(=O)Nc3cc(C)cc(C)c3)CC2)cc1	none
COc1ccc(C(=O)N[C@H](C(=O)Nc2nc3c(s2)CCCC3)C(C)C)cc1	none
CC[C@@]12C(=O)N(c3cccc(Br)c3)C(=O)N1[C@H](c1ccc(Cl)cc1)[C@@H]1C(=O)N(C3CCCCC3)C(=O)[C@@H]12	none
CCC/C(=N\NC(=O)c1ccc(CSc2nncn2C)cc1)c1ccccc1	none
Cc1ccc(S(=O)(=O)CC(O)COc2ccc(F)cc2Cl)cc1 (configuration not stated)	D3 antag -63.7
CC(=O)CC1(O)C(=O)Nc2ccccc21 (configuration not stated)	none
CN(C)c1ccc(CNc2nc3cc(-c4ccc(F)cc4)sc3c(=O)n2C)cc1	none (no result: B2AR arrestin, IDH1 R132H inh, Integrin act MD)
Cc1ccc(OCC(=O)N2CCc3ccccc3C2)c(C)c1	none
Cc1ccc(Cl)cc1N1CCN(CCCNC(=O)C2COc3ccccc3C2)CC1 (configuration not stated)	none (no result: B2AR arrestin, Integrin act MD, D3 antag)
Oc1ccc(C(O)CNCCCCCCNCC(O)c2ccc(O)c(O)c2)cc1O (configuration not stated)	none (no result: B2AR arrestin, IDH1 R132H inh, Integrin act MD, D3 antag)
C(=C\c1ccccc1)/CN1CCN(c2ncnc3c2oc2ccccc23)CC1	DRD3 agonist 39.6
O=C(Oc1oc(-c2ccco2)nc1C=Nc1ccccc1)c1ccoc1	D3 antag inconclusive
COc1ccc(NC(=O)Nc2ccccc2OC)cc1	none
Cn1cnnc1SCc1ccc(C(=O)N/N=C(\CCC(=O)O)c2ccc(C(C)(C)C)cc2)cc1	D3 antag -53.9
CNC(=O)c1cc(Oc2ccc(NC(=O)Nc3ccc(Cl)c(C(F)(F)F)c3)cc2)ccn1	D3 antag -58.0
CC1(C)C(\C=C/C=C\C=C/C=C2/N(CCCCS(=O)(=O)O)c3ccc4ccccc4c3C2(C)C)=[N+](CCCCS(=O)(=O)[O-])c2ccc3ccccc3c21	none (no result: B2AR arrestin, IDH1 R132H inh, Integrin act MD, D3 antag)
C[C@H](CO)N1C[C@H](C)[C@@H](CN(C)S(=O)(=O)c2cccc(F)c2)Oc2ncc(Br)cc2C1=O	D3 antag inconclusive (no result: B2AR arrestin)
CCS(=O)(=O)c1ncc(Cl)c(C(=O)Nc2ccc(C)cc2)n1	D3 antag -130
Nc1c(N(CCC2=CCCCC2)C(=O)COc2ccc(F)cc2Cl)c(=O)[nH]c(=O)n1Cc1ccccc1	D3 antag -92 (no result: B2AR arrestin)
CC(C)(C)c1ccc(/C=N/N2CCN(c3ccccn3)CC2)cc1	DRD3 agonist 30.3
O=[N+]([O-])c1ccc(/C=N/n2c(COc3ccccc3)n[nH]c2=S)cc1	D3 antag -89.7
CC1(C(=O)Nc2cnc3ccccc3c2)CCN1C(=O)CCc1ccccc1 (configuration not stated)	DRD3 agonist 54 (no result: B2AR arrestin, IDH1 R132H inh, Integrin act MD)
NC(=S)N/N=C\c1ccccc1OCc1ccccc1	D3 antag -54
COC(=O)c1cc(O)cc(OC)c1C(=O)c1c(O)cc(C)cc1O	DRD3 agonist 30.1
O=C(NC1CCCC1)c1cc(=O)[nH]c2ccccc12	DRD3 agonist 33
OC[C@@H]1[C@@H](c2ccccc2)C(c2ccc(F)cc2)=NN1c1ccccc1	DRD3 agonist 38
NC(=O)c1ccsc1NC(=O)COC(=O)Cc1ccsc1	none
OC(COc1cccc2ccccc12)CN1CCN(c2ccc(Cl)cc2)CC1 (configuration not stated)	none
CCC(=O)N1CCN(c2ccc(NC(=O)c3cc4ccccc4o3)cc2Cl)CC1	none
Cc1ccsc1C(=O)N/N=C/C=C/c1ccccc1[N+](=O)[O-]	D3 antag -85
O=C(Cn1nc(Cc2cccnc2)c2ccccc2c1=O)Nc1cccc(C(F)(F)F)c1	none (no result: B2AR arrestin, Integrin act MD, D3 antag)
CCc1ccc2c(c1)c(=O)c(S(=O)(=O)c1ccccc1)cn2CC(=O)Nc1ccc(OC)cc1	none (no result: B2AR arrestin, Integrin act MD, D3 antag)
Cc1ccc(S(=O)(=O)c2ccc([N+](=O)[O-])o2)cc1	D3 antag -111.1 (no result: B2AR arrestin)
COc1ccccc1N1CCN(CC(=O)Nc2cccc(F)c2)CC1	none
CCOC(=O)CC(NC(=O)c1cc2c(=O)n3cccc(C)c3nc2s1)c1ccc(OCC)c(OC)c1 (configuration not stated)	none (no result: B2AR arrestin, Integrin act MD, D3 antag)
